From PubChem BioAssay (Tox21)
Several values for one entry are separate records, joined by “and”; a condition that tells them apart may be missing. Identical values can stand only once. Records with an inconclusive call do not appear. Entries that show only a call come without a potency. Some compounds were tested as several samples or in several runs, with calls that do not always agree. Activity calls are given as the source filed them. Calls follow the shape of the dose curve; as a rule, active = well fitted curve in the direction sought with a large enough effect in the repeat runs; inconclusive = weak or mixed curves; inactive = no such curve, though single readings can be large; an effect the other way counts as inactive or inconclusive.

Tests used:
[1] = Caspase-3/7 induction in HepG2 cells by small molecules, qHTS assay (AID 1346978); also: nearly all actives have a fitted effect of over 15% in size; also: potency is read from the fitted curve at half-maximal effect
Procedure, shortened: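 Wild-type HepG2 cells (2,000/well) were settled 5 h at 37 C, 5% CO2, then exposed to compounds in DMSO for 17 h. Caspase-3/7 activity was read by luminescence 30 min after adding Caspase-Glo 3/7 reagent at room temperature.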

[2] = Caspase-3/7 induction in CHO-K1 cells by small molecules, qHTS cell viability counter screen (AID 1346979); also: nearly all actives have a fitted effect of over 35% in size; also: potency is read from the fitted curve at half-maximal effect
Procedure, shortened: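 Following a 5hr settling period, CHO-K1 cells at 1,500 per well received DMSO-dissolved compounds. Cell viability was quantified 16hr later by CellTiter-Fluor fluorescence, measured after 1hr with reagent at 37C.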

[3] = Caspase-3/7 induction in CHO-K1 cells by small molecules, qHTS assay (AID 1346980); also: nearly all actives have a fitted effect of over 15% in size
Procedure, shortened: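 Wild-type cells were seeded at 1,500 per well and settled 5 hr at 37 C, 5% CO2, then exposed to DMSO-dissolved compounds for 17 hr. Caspase-Glo 3/7 reagent was added, and luminescence was read after 30min at room temperature.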

[4] = Caspase-3/7 induction in HepG2 cells by small molecules, qHTS cell viability counter screen (AID 1346981); also: nearly all actives have a fitted effect of over 30% in size; also: potency is read from the fitted curve at half-maximal effect
Procedure, shortened: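 In this quantitative HTS counter screen, compounds delivered in DMSO were left on unmodified HepG2 cells for 16 hr at 37 C. Viability was then determined fluorometrically with CellTiter-Fluor, in parallel with caspase-3/7 induction in the same wells.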

[5] = molecular target: Nuclear receptor subfamily 1 group I member 2 (Homo sapiens) (UniProt O75469); assay: Human pregnane X receptor (PXR) small molecule agonists, qHTS assay (AID 1346982); also: nearly all actives have a fitted effect of over 35% in size; also: potency is read from the fitted curve at half-maximal effect
Chain of Nuclear receptor subfamily 1 group I member 2 (Homo sapiens) (O75469 whole entry, looked up): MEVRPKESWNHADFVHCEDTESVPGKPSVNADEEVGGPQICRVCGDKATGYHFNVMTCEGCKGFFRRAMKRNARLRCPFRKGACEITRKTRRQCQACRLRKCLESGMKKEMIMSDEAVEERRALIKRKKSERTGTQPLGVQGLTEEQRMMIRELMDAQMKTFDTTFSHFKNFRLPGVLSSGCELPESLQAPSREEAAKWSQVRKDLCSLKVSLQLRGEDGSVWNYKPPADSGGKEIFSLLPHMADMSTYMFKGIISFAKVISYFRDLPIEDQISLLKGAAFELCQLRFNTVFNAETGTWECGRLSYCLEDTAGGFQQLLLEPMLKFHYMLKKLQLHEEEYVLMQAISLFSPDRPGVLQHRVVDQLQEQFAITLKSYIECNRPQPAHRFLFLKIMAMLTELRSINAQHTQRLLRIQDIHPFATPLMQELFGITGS
Procedure, shortened: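 Reporter HepG2 cells expressing PXR-Luc are cultured in charcoal-stripped FBS (5%), treated with compounds for 24 hr at 37 C, and assayed by ONE-Glo luminescence after 30 min at room temperature.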

[6] = molecular target: Cytochrome P450 2D6 (Homo sapiens) (UniProt P10635); assay: Cytochrome P450 Family 2 Subfamily D Member 6 (CYP2D6) small molecule antagonists: luciferase reporter qHTS assay (AID 1671196); also: nearly all actives have a fitted effect of over 50% in size; also: potency is read from the fitted curve at half-maximal effect
Chain of Cytochrome P450 2D6 (Homo sapiens) (P10635 whole entry, looked up): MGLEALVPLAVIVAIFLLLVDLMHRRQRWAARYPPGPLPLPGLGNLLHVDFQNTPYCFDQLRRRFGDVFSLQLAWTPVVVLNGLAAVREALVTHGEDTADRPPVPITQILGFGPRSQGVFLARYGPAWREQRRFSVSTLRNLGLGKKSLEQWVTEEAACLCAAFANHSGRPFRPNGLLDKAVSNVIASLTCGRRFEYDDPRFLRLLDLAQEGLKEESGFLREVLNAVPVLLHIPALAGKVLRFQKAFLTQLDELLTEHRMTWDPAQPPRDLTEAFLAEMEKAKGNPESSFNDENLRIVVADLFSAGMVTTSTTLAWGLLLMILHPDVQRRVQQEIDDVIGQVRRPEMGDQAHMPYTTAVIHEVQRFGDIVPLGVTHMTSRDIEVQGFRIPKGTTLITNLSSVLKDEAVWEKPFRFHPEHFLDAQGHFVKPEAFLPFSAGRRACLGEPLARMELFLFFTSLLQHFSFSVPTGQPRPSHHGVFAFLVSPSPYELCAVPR
Procedure, shortened: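 Test chemicals meet CYP2D6 plus proluciferin substrate (10 min, RT); NADPH regenerating solution then drives turnover for 1 h. Detection reagent halts the reaction; luminescence measured after 20 min.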

[7] = molecular target: Cytochrome P450 2C19 (Homo sapiens) (UniProt P33261); assay: Cytochrome P450 Family 2 Subfamily C Member 19 (CYP2C19) small molecule antagonists: luciferase reporter qHTS assay (AID 1671197); also: nearly all actives have a fitted effect of over 65% in size; also: potency is read from the fitted curve at half-maximal effect
Chain of Cytochrome P450 2C19 (Homo sapiens) (P33261 whole entry, looked up): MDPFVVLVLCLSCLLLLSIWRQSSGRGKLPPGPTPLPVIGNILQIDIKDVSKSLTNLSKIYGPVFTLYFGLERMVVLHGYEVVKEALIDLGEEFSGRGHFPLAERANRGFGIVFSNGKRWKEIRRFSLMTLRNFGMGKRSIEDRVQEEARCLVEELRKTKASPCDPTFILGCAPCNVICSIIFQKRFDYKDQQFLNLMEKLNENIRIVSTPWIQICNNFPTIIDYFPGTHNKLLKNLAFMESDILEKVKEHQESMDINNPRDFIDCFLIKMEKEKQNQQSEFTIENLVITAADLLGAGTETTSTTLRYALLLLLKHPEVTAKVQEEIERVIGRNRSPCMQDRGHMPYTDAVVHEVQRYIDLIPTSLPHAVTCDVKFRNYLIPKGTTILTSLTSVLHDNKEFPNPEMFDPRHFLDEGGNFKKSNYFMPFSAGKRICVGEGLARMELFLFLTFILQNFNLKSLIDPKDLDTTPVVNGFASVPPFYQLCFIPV
Procedure, shortened: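 Luminescent readout of CYP2C19 activity: luciferin product detected 20 min after adding detection reagent. Before that, compound and enzyme-substrate mix preincubated 10 min at room temperature; NADPH-regenerating system started a 1 h, 37C reaction. Ketoconazole as positive control.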

[8] = molecular target: Nuclear receptor subfamily 1 group I member 2 (Rattus norvegicus) (UniProt Q9R1A7); assay: Rat pregnane X receptor (rPXR) activation by small molecules, qHTS assay (AID 1346983); details: rPXR luciferase reporter cells, One-Glo luminescence, 24 h; max activation: stronger effect = higher value; also: nearly all actives have a fitted effect of over 20% in size
Chain of Nuclear receptor subfamily 1 group I member 2 (Rattus norvegicus) (Q9R1A7 whole entry, looked up): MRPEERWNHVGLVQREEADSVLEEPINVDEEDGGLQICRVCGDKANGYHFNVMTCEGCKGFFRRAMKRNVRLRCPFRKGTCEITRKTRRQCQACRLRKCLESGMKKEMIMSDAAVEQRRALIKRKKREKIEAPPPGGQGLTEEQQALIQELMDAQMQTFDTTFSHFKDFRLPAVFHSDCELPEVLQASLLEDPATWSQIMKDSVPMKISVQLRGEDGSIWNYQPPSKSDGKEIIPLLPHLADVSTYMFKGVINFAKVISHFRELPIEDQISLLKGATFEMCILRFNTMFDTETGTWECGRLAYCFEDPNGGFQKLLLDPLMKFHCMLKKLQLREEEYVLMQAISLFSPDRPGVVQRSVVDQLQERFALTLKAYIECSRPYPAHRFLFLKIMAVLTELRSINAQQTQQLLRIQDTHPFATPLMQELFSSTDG
Procedure, shortened: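 Cell-based rPXR luciferase reporter assay, 2,000 cells per well, rested 5hr at 37 C before compound addition in DMSO, then 24 hr at 37 C. One-Glo reagent was added and luminescence read after 30 min at room temperature.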

[9] = molecular target: Nuclear receptor subfamily 1 group I member 2 (Homo sapiens) (UniProt O75469); assay: CYP3A4 induction through human pregnane X receptor (PXR) by small molecules, qHTS assay (AID 1346984); also: nearly all actives have a fitted effect of over 40% in size; also: potency is read from the fitted curve at half-maximal effect
Procedure, shortened: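 Induction measured in HepG2-based DPX-2 cells co-expressing human PXR and a CYP3A4 promoter-driven luciferase. After a 24-hour compound exposure, cells received CYP3A4 luciferin substrate at 3uM final for 3 hours, and light output was then recorded.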

[10] = molecular target: Nuclear receptor subfamily 1 group I member 2 (Homo sapiens) (UniProt O75469); assay: Human pregnane X receptor (PXR) activation by small molecules, qHTS assay (AID 1346985); also: nearly all actives have a fitted effect of over 40% in size; also: potency is read from the fitted curve at half-maximal effect
Procedure, shortened: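 DPX-2 cells (HepG2 co-transfected with a PXR response element and a CYP3A4-promoter luciferase construct) were seeded at 2,000 per well, rested 5 hr at 37C, then exposed to DMSO-dissolved compounds for 24 hr. Activation was read as luciferase luminescence.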

C=CCOC(=O)C(=C)C
Potency [1]: inactive | Potency [2]: inactive | Potency [3]: inactive | Potency [4]: inactive | Potency [5]: inactive | Potency [6]: inactive | Potency [7]: inactive

C=CCCCCCCCCCC
Potency [1]: inactive | Potency [2]: inactive | Potency [3]: inactive | Potency [4]: inactive | Potency [5]: inactive | Potency [6]: inactive | Potency [7]: inactive

Cc1ccc([N+](=O)[O-])c(C)c1
Potency [1]: inactive | Potency [2]: inactive | Potency [3]: inactive | Potency [4]: inactive | Potency [5]: inactive | Potency [6]: inactive | Potency [7]: 8.94 µM (active) and inactive

O=C1OC2(c3ccccc31)c1cc(I)c(O)c(I)c1Oc1c2cc(I)c(O)c1I
Potency [1]: inactive | Potency [2]: 10.5 µM (active) [middle of 4 runs] | Potency [3]: inactive | Potency [4]: 13.3 µM (active) [middle of 4 runs] | Potency [5]: inactive | Potency [6]: 28.3 µM (active) and 36 µM (active) | Potency [7]: 56.5 µM (active) and 18 µM (active) and 5.43 µM (active)

CC(=O)OC(C)C
Potency [1]: inactive | Potency [2]: inactive | Potency [3]: inactive | Potency [4]: inactive | Potency [5]: inactive | Potency [6]: inactive | Potency [7]: inactive

CCCCCC1C(=O)CCC1CC(=O)OC (configuration not stated)
Potency [1]: inactive | Potency [2]: inactive | Potency [3]: inactive | Potency [4]: inactive | Potency [5]: inactive | Potency [6]: inactive

C=C[C@H]1CN2CC[C@H]1C[C@H]2[C@H](O)c1ccnc2ccc(OC)cc12
Potency [1]: inactive | Potency [2]: inactive | Potency [3]: inactive | Potency [4]: inactive | max activation [8]: -0.698% (inactive) | Potency [7]: inactive

O=C(O)c1ccc(O)cc1
Potency [1]: inactive | Potency [2]: inactive | Potency [3]: inactive | Potency [4]: inactive | Potency [5]: inactive | Potency [6]: inactive | Potency [7]: inactive

NCCS(=O)(=O)O
Potency [1]: inactive | Potency [2]: 28.4 µM (active) and inactive | Potency [4]: inactive

NCCN
Potency [1]: inactive | Potency [2]: inactive | Potency [4]: inactive | Potency [5]: inactive | max activation [8]: -1.7% (inactive) | Potency [9]: inactive | Potency [10]: inactive | Potency [6]: 31.7 µM (active)

Cc1ccc(C(C)(C)C)cc1
Potency [1]: inactive | Potency [2]: inactive | Potency [3]: inactive | Potency [4]: inactive | Potency [5]: inactive | Potency [6]: inactive | Potency [7]: inactive

O=C1CCc2ccccc2O1
Potency [1]: inactive | Potency [2]: inactive | Potency [3]: inactive | Potency [4]: inactive | Potency [5]: inactive | Potency [6]: inactive | Potency [7]: 31.9 µM (active) and inactive

C[C@]12CC[C@@H]3c4ccc(O)cc4CC[C@H]3[C@@H]1CC[C@H]2O
Potency [1]: 11.1 µM (active) | Potency [2]: 49.4 µM (active) and 54.5 µM (active) | Potency [3]: inactive | Potency [4]: inactive | Potency [6]: inactive

Nc1ccc(N)c(Cl)c1
Potency [1]: inactive | Potency [2]: 61 µM (active) and 54.5 µM (active) | Potency [3]: inactive | Potency [4]: 68.5 µM (active) | Potency [5]: 21.6 µM (active) and 48.6 µM (active) | Potency [6]: 12.6 µM (active) and 22.4 µM (active) | Potency [7]: 3.17 µM (active) and 5.03 µM (active)

c1ccc2c(c1)ccc1ncccc12
Potency [1]: inactive | Potency [2]: inactive | Potency [3]: inactive | Potency [4]: inactive | Potency [5]: 60.7 µM (active) and 61.1 µM (active) | Potency [6]: 7.91 µM (active) | Potency [7]: 35.3 µM (active) and 79.6 µM (active)

COCCOCCOCCO
Potency [1]: inactive | Potency [2]: inactive | Potency [3]: inactive | Potency [4]: inactive | Potency [5]: inactive | Potency [6]: inactive | Potency [7]: inactive

COc1ccc2nc(N)sc2c1
Potency [1]: inactive | Potency [2]: inactive | Potency [3]: inactive | Potency [4]: inactive | Potency [5]: 48.6 µM (active) and 21.7 µM (active) | Potency [6]: 10 µM (active) and 63.3 µM (active) | Potency [7]: 39.9 µM (active) and 71 µM (active)

Cc1ccc2c(c1)C(=O)OC2=O
Potency [1]: inactive | Potency [2]: inactive | Potency [3]: inactive | Potency [4]: inactive | Potency [5]: inactive | Potency [6]: inactive and 6.33 µM (active) | Potency [7]: inactive

[Na+]
Potency [1]: inactive | Potency [2]: inactive | Potency [3]: inactive | Potency [4]: inactive | Potency [5]: inactive | Potency [6]: inactive

C=C[Si](OCCOC)(OCCOC)OCCOC
Potency [1]: inactive | Potency [2]: inactive | Potency [3]: inactive | Potency [4]: inactive | Potency [5]: inactive | Potency [6]: 28.4 µM (active) and inactive | Potency [7]: inactive

CN(C)C
Potency [1]: inactive | Potency [2]: inactive | Potency [3]: inactive | Potency [4]: inactive | Potency [5]: inactive | Potency [6]: inactive | Potency [7]: inactive

CC(=O)Nc1ccc2c(c1)Cc1cc(NC(C)=O)ccc1-2
Potency [1]: inactive | Potency [2]: inactive | Potency [3]: inactive | Potency [4]: inactive | Potency [5]: 17.2 µM (active) and 7.7 µM (active) | Potency [6]: inactive | Potency [7]: inactive

Cc1ccc(C)c(O)c1
Potency [1]: inactive | Potency [2]: inactive | Potency [3]: inactive | Potency [4]: inactive | Potency [5]: inactive | Potency [6]: inactive | Potency [7]: 30.9 µM (active) and inactive

CC[C@]12CCCN3CCc4c(n(c5ccccc45)[C@@](O)(C(=O)OC)C1)[C@@H]32
Potency [1]: inactive | Potency [2]: inactive | Potency [4]: inactive | Potency [5]: 30.6 µM (active) and 9.44 µM (active) | max activation [8]: 1.48% (inactive) | Potency [9]: 12.6 µM (active) | Potency [10]: 14.1 µM (active) | Potency [6]: 10 µM (active) and 8.71 µM (active)

CCCCCCCCCCCCO
Potency [1]: inactive | Potency [2]: inactive | Potency [3]: inactive | Potency [4]: inactive | Potency [5]: inactive | Potency [6]: inactive
